Reference: PubChem BioAssay AID686978 (National Center for Advancing Translational Sciences (NCATS), 2013)
Out of some 420,000 compounds screened, about 64,000 (15%) were called active. Another 27% or so got no clear call; they are omitted. Calls come from the whole dose curve; as a rule, active = well fitted inhibition curve with a large enough effect; inconclusive = small, poorly fitted or top-dose-only effect; inactive = flat fitted curve, though single readings scatter. A selection follows.

Assay: qHTS for Inhibitors of human tyrosyl-DNA phosphodiesterase 1 (TDP1): qHTS in cells in absence of CPT; note: nearly all actives have a fitted effect of over 55% in size
Conditions: DT40 Tdp1-/- hTDP1 cells, no CPT, ATP luminescence, 48 h; activity change, negative = growth inhibition: at 46.2 µM (top of the series)
How it was run: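 DT40 Tdp1-/-;hTDP1 cells, no CPT (DMSO vehicle only), 400 cells/well; compounds pin-transferred; ≥48 hr, 37 °C; CellTiter-Glo 30 min RT dark, luminescence read.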
% is set by controls: 0 for no effect and ±100 for the full control effect; potency is the fitted concentration of half-maximal effect.

| Compound | activity change, negative = growth inhibition | Potency |
| --- | --- | --- |
| Cc1c(Nc2cc(N3CCCC(C)C3)c3nonc3c2[N+](=O)[O-])c(=O)n(-c2ccccc2)n1C (configuration not stated) | 10.8% (inactive) | – |
| CCOC(=O)N1CCC(NC(=O)CCc2cn(C)c3ccccc23)CC1 | -15.3% (inactive) | – |
| CN(C)C(=S)N=c1ssc(=S)n1Cc1ccco1 | – | 1.64 µM (active) |
| CCOc1ccccc1NC(=O)c1cccnc1 | 8.78% (inactive) | – |
| Cc1ccc(S(=O)(=O)c2cn(Cc3ccccc3)c3cc(N4CCCC4)c(F)cc3c2=O)c(C)c1 | – | 9.2 µM (active) |
| CCN1C(=O)N[C@@H](c2ccccc2)[C@H](C(C)=O)[C@H]1C | -1.65% (inactive) | – |
| CN(Cc1ccccc1)S(=O)(=O)c1ccc(F)c(C(=O)Nc2cccc(Cl)c2Cl)c1 | -21.5% (inactive) | – |
| CC(=O)c1ccc(NC(=O)C(C)N(C)CC(=O)Nc2ccccc2Cl)cc1 (configuration not stated) | -1.04% (inactive) | – |
| COc1ccc(C(=O)CN(C(=O)c2ccc(Cl)cc2)N2C(=O)c3ccccc3C2=O)cc1 | -5.29% (inactive) | – |
| CC(C)Cn1c(N)c(C(=O)COC(=O)CN2C(=O)C3CC=CCC3C2=O)c(=O)n(C)c1=O (configuration not stated) | – | 9.2 µM (active) |
| COc1cccc(C(=O)Nc2cccnc2)c1OC | 3.25% (inactive) | – |
| CCCCCCCNc1ccc(/C=C/c2ccnc3ccccc23)cc1 | – | 10 µM (active) |
| CSc1ccc(CN2CCC2(C)C(=O)NCc2ccccc2Br)cc1 (configuration not stated) | – | 23.1 µM (active) |
| O=C(CNS(=O)(=O)c1cccc(C(F)(F)F)c1)Nc1ccccc1F | -2.97% (inactive) | – |
| CCCCN(C(=O)C1=NN(c2cc(C)ccc2C)C(=O)CC1)c1c(N)n(CCC)c(=O)[nH]c1=O | 21.6% (inactive) | – |
| COc1ccc(OC)c(S(=O)(=O)Nc2ccccc2F)c1 | -7.95% (inactive) | – |
| CCOC(=O)c1ccc(NC(=S)N2CCN(c3ccccn3)CC2)cc1 | -3.2% (inactive) | – |
| CC(C)CNC(=O)C1(C)CCCN1C(=O)CSc1ccccc1 (configuration not stated) | -14.1% (inactive) | – |
| Cc1cccc(OCCNC(=S)NC(=O)c2cccnc2)c1 | -8.96% (inactive) | – |
| Cc1c(Cl)cccc1NC(=O)CSc1ccc(-c2cccnc2)nn1 | -20.6% (inactive) | – |
| COc1ccc(C(=O)/C=C/c2cccnc2)c(OC)c1 | – | 18.4 µM (active) |
| Cc1cccc(-c2nc(Nc3ccc(O)cc3)c3ccccc3n2)c1 | – | 20.6 µM (active) |
| O=C(CCNC(=O)c1ccccc1Cl)NN=Cc1ccco1 | -0.295% (inactive) | – |
| COc1ccc([N+](=O)[O-])cc1N(CC(=O)Nc1ccccc1C(=O)N1CCOCC1)S(C)(=O)=O | -1.39% (inactive) | – |
| CCc1ccc(C2CC(=O)c3c([nH]c(C(=O)OCc4ccc(C)cc4)c3C)C2)cc1 (configuration not stated) | – | 7.31 µM (active) |
| CC(Oc1cccc(Cl)c1)C(=O)Nc1ccc(S(=O)(=O)Nc2ncccn2)cc1 (configuration not stated) | -0.0684% (inactive) | – |

| Compound | activity change, negative = growth inhibition | Potency |
| --- | --- | --- |
| Cn1c(=O)c2ccccc2n(CC(=O)Nc2ccc3c(c2)OCCO3)c1=O | – | 9.2 µM (active) |
| O=C(NCc1ccccc1)C1CCCN(c2nc3ccsc3c(=O)s2)C1 (configuration not stated) | -22.8% (inactive) | – |
| CC(C)CC(=O)Nc1cc(C(F)(F)F)ccc1N1CCOCC1 | -14.8% (inactive) | – |
| Cc1ccc(S(=O)(=O)N2CCCC2C(=O)NCc2ccco2)cc1 (configuration not stated) | -18.4% (inactive) | – |
| CCOC(=O)n1c(SCC(=O)N(CC)CC)nc2ccccc21 | -16.7% (inactive) | – |
| O=C(NCc1ccco1)c1cccn2c(=O)c3c4c(sc3nc12)CCCC4 | – | 7.31 µM (active) |
| CCOc1ccc(NC(=O)C2CCCN(C(=O)Nc3ccccc3)C2)cc1 (configuration not stated) | -0.394% (inactive) | – |
| Cc1cc(/C=C2\SC(=O)N(C)C2=O)c(C)n1-c1cccc(C(=O)O)c1 | 8.74% (inactive) | – |
| Cc1nc(NC(=O)CCC(=O)O)sc1C(=O)N(C)C | -11.7% (inactive) | – |
| COc1ccc(-c2cc(NC=O)c3ncc(-c4ccccc4)n3c2)cc1OC | – | 8.2 µM (active) |
| CCSc1sc(CC)cc1C=O | -5.26% (inactive) | – |
| CCOC(=O)C1CCCN(S(=O)(=O)c2ccc(-n3cnnn3)c(C)c2)C1 (configuration not stated) | -23.5% (inactive) | – |
| COc1cccc(CNC(=O)C2CCN(S(=O)(=O)c3cccc4cccnc34)CC2)c1 | -14.2% (inactive) | – |
| O=C(NN1C(=O)C2C3C=CC(C3)C2C1=O)c1ccco1 (configuration not stated) | -3.19% (inactive) | – |
| COc1cccc(OC)c1C(=O)Nc1nnc(C(C)C)s1 | -11.6% (inactive) | – |
| CC(C)(C)C(=O)CCN1C(=O)C2(OCCO2)c2ccccc21 | -3.5% (inactive) | – |
| CC(C)C(=O)NC(C)c1nnc2n1CCN(Cc1cccc3ncccc13)CC2 (configuration not stated) | -2.35% (inactive) | – |
| C#CCN1C(=O)C(O)(CC(=O)c2cc(OC)ccc2OC)c2ccccc21 (configuration not stated) | – | 16.4 µM (active) |
| Cc1cc(-c2cccs2)nc(-n2cccc2)n1 | -17.5% (inactive) | – |
| Cc1ccc(NC(=O)c2ccccn2)cc1S(=O)(=O)N1CCOCC1 | -6.82% (inactive) | – |
| Cc1ccc(S(=O)(=O)N2[C@@H](c3cccc4ccccc34)C(C(=O)O)=C[C@H]2C(C)(C)C)cc1 | 5.31% (inactive) | – |
| Cc1c(C(=O)Nc2cccc(S(=O)(=O)N3CCOCC3)c2)oc2ccccc12 | – | 20.6 µM (active) |
| Cn1cnc([N+](=O)[O-])c1Sc1ccccc1 | – | 23.1 µM (active) |
| CC(=O)N[C@@H](C)C(=O)N1CCC(n2nccc2NC(=O)CCCc2ccccc2)CC1 | 26.3% (inactive) | – |
| O=C1CN(C(=O)CN2C(=O)NC3(CCCCC3)C2=O)c2ccccc2N1 | -1.46% (inactive) | – |
| S=C(Nc1cccc(Cl)c1)Nc1ccc2cn[nH]c2c1 | -3.53% (inactive) | – |

| Compound | activity change, negative = growth inhibition | Potency |
| --- | --- | --- |
| COc1ccc2sc(-c3ccc(S(C)(=O)=O)cc3)c(-c3ccc(C(N)=O)cc3)c2c1 | -1.83% (inactive) | – |
| Cc1cccc(OCCCC(=O)Nc2ccc(S(=O)(=O)N3CCCC3)cc2)c1 | – | 18.4 µM (active) |
| CCOC(=O)N1CCC(NC(=O)Cc2cn(C)c3ccccc23)CC1 | -10.6% (inactive) | – |
| NC(=O)CSc1oc(-c2cccs2)nc1S(=O)(=O)c1ccccc1 | -1.42% (inactive) | – |
| Nn1c(SCC(=O)NC2CCCC2)nnc1-c1ccccc1F | -8.8% (inactive) | – |
| CCC(C)C(=O)Nc1ccccc1N1CCN(c2ccc(F)cc2)CC1 (configuration not stated) | – | 20.6 µM (active) |
| CC1(C)C2CCC13CS(=O)(=O)NC3C2 (configuration not stated) | -2.28% (inactive) | – |
| COc1ccccc1C(=O)NC(CCSC)C(=O)N1CCN(C(C)=O)CC1 (configuration not stated) | 9.07% (inactive) | – |
| Cn1cnnc1SCC(=O)Nc1ccc(N2CCOCC2)cc1 | 7.4% (inactive) | – |
| Cc1ccc2nc(SC(C)C(=O)NCc3ccco3)[nH]c2c1 (configuration not stated) | -9.56% (inactive) | – |
| O=C(CN(C(=O)c1csnn1)c1cccc(Cl)c1)NC1CCCC1 | -0.467% (inactive) | – |
| Cn1cnnc1Sc1ccc(CN2CCN(C3CCCC3)C(CCO)C2)o1 (configuration not stated) | 4.43% (inactive) | – |
| Cc1ccc(-n2c(C)nnc2SCC(=O)NC2CC2)cc1 | 0.716% (inactive) | – |
| Cn1c(=O)c(CCc2ccccc2)nc2cnc(Nc3ccccc3)nc21 | 14.5% (inactive) | – |
| CC(=O)C1=C(C)NC(=O)NC1c1cc(Br)ccc1OCC#N (configuration not stated) | 1.02% (inactive) | – |
| Cc1nnc(NC(=O)CCCOc2ccccc2)s1 | -5.9% (inactive) | – |
| CC1=C(C(=O)Nc2cc(C)ccn2)C(c2cnn(C)c2)C2=C(CC(c3ccccc3)CC2=O)N1 (configuration not stated) | -9.41% (inactive) | – |
| COc1ccc(C(CC(=O)Nc2ccc(C)cc2)NC(=O)C(F)(F)F)cc1 (configuration not stated) | -1.65% (inactive) | – |
| Nc1ncc(S(=O)(=O)Nc2ccc(OC(F)(F)F)cc2)cn1 | -22.8% (inactive) | – |
| CCCCNC(=O)OCCSCCS(=O)(=O)c1ccc(Cl)cc1 | -14.4% (inactive) | – |
| Cc1ccc(NC(=S)NC(NC(=O)Cc2cccc3ccccc23)C(Cl)(Cl)Cl)cc1 (configuration not stated) | -8.05% (inactive) | – |
| COc1ccc(NC(=O)c2c(SC)nsc2SC)cc1 | -15.8% (inactive) | – |
| CN1OC[C@@H]2CN(C(=O)C(C)(C)C)[C@H](c3ccc(-n4ccnc4)cc3)C[C@@H]21 | 0.376% (inactive) | – |
| O=C(c1cc2cc(F)ccc2[nH]1)N1CCN(c2ccc(F)cc2)CC1 | 7.44% (inactive) | – |
| c1ccc(-c2cn3cccnc3n2)cc1 | -1.58% (inactive) | – |
| O=C(COC(=O)CNS(=O)(=O)c1ccc(F)c(F)c1F)NC1CCCC1 | -24.1% (inactive) | – |

| Compound | activity change, negative = growth inhibition | Potency |
| --- | --- | --- |
| CC(OC(=O)CN1C(=O)COc2ccccc21)C(=O)NCc1ccc(F)cc1 (configuration not stated) | -11.9% (inactive) | – |
| N=C1c2ccccc2-c2ccccc21 | -6.61% (inactive) | – |
| C=C(C)C1CC=C(C)/C(=N/NC(=O)CCCNc2cccc(C)c2)C1 (configuration not stated) | 6.81% (inactive) | – |
| CCC(=O)/C=C1\Sc2ccccc2N1CC | -14.8% (inactive) | – |
| C=CC[C@H](CC(=O)N(CCO)Cc1ccccc1)C(=O)N[C@@H](COC(=O)[C@@H](CC=C)Cc1ccc(F)cc1)Cc1ccccc1 | – | 20.6 µM (active) |
| Oc1c(C(c2cccs2)N2CCN(c3ccc(F)cc3)CC2)sc2ncnn12 (configuration not stated) | -10.6% (inactive) | – |
| CCc1nc2c(=O)[nH]cnc2o1 | -5.21% (inactive) | – |
| CCCCC(=O)Nc1ccc2c(c1)C(=O)NC2=O | -19.1% (inactive) | – |
| CC(CO)N1CCS(=O)(=O)CC1 (configuration not stated) | -14% (inactive) | – |
| Cn1c(SCC(=O)Nc2ccc(N3CCOCC3)cc2)nnc1C(F)(F)F | -0.0099% (inactive) | – |
| CCOC(=O)/C(C#N)=C\c1c(C)cc(C)c(COC(C)=O)c1C | -11.1% (inactive) | – |
| CC(=O)[C@@]12O[C@@H]1C[C@H]1[C@@H]3CC[C@H]4C[C@@H](O)CC[C@]4(C)[C@H]3CC[C@@]12C | -1.05% (inactive) | – |
| COc1ccc(NC(=O)NC2CC3CCCC(C2)N3Cc2ccccc2)cc1 (configuration not stated) | -11.4% (inactive) | – |
| O=C(COC(=O)c1ccc(S(=O)(=O)N2CCc3ccccc3C2)cc1)NC(=O)NCc1ccco1 | -28.8% (inactive) | – |
| COc1ccc(C)cc1NC(=O)CCCN1C(=O)NC(C)(C)C1=O | 7.84% (inactive) | – |
| CC(C)C(NC(=O)C1CCC(C(C)(C)C)CC1)C(=O)NCCCN1CCCCC1 (configuration not stated) | -16.1% (inactive) | – |
| CCC(O)C1CCN(Cc2cn(-c3ccc(OC)cc3)nc2-c2cccc(F)c2)CC1 (configuration not stated) | – | 20.6 µM (active) |
| COCc1cc(C)nc2sc3c(=O)n(-c4cccc5ccccc45)nnc3c12 | -15.1% (inactive) | – |
| COc1ccc(NC(=O)c2sc3nc(-c4cc5cccc(OC)c5oc4=O)[nH]c(=O)c3c2C)cc1 | -20.7% (inactive) | – |
| O=S(=O)(NCc1cccnc1)c1ccc(Cl)nc1 | -17.2% (inactive) | – |
| CN(C(=O)c1cccc(NC(=O)Cc2ccc(NC(=O)C3CCCN(C(=O)C4CC4)C3)cc2)c1)C1CC1 (configuration not stated) | 0.0642% (inactive) | – |
| Nc1nonc1-n1nnc(C(=O)N/N=C/c2cc(Br)ccc2O)c1CSC1=NCCS1 | – | 6.51 µM (active) |
| O=C(COC(=O)c1cncc(Br)c1)Nc1ccc(S(=O)(=O)N2CCOCC2)cc1 | -12.7% (inactive) | – |
| CCCOC(=O)C1=C(C)NC2=C(C(=O)C(C(=O)OC)C(C)C2)C1c1ccc(N(C)C)cc1 (configuration not stated) | -16.4% (inactive) | – |
